Source: PubChem BioAssay (NCI)
This is part of a sample that, as a whole, favours compounds with a hit. Of some 79,000 tested, about 15% had one in any assay. Values without a mark were called inactive. Activity calls are given as the source filed them. Rule as the data show it: active = growth inhibition above about 70%; inactive = the rest.

What was measured:
[1] = NCI Yeast Anticancer Drug Screen. Data for the rad50 strain (AID 155);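 also: 0% = growth of vehicle-only cultures of the same strain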; conditions: S. cerevisiae rad50 strain growth inhibition; at 50.0 µM; active compounds read high
How it was run: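 A DNA repair-deficient yeast mutant serves as the test organism; compound-induced growth inhibition is calculated against vehicle-treated cells.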

[2] = NCI Yeast Anticancer Drug Screen. Data for the mec2-1 strain (AID 157); conditions: S. cerevisiae mec2-1 strain, at 50.0 µM, active compounds read high
How it was run: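 mec2-1 yeast strain, carrying an alteration in DNA damage repair or cell cycle control, was exposed to compounds; growth inhibition was measured relative to vehicle-treated controls.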

[3] = NCI Yeast Anticancer Drug Screen. Data for the sgs1 mgt1 strain (AID 161);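 also: 0% = growth of cultures given vehicle only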; conditions: S. cerevisiae sgs1 mgt1 strain, at 50.0 µM, active compounds read high
How it was run: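 Percent growth inhibition was derived by comparing compound-exposed mutant yeast with vehicle-exposed cultures. The strain carries alterations in DNA damage repair.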

[4] = NCI Yeast Anticancer Drug Screen. Data for the cln2 rad14 strain (AID 165);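 also: 0% = growth equal to vehicle treated cultures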; conditions: S. cerevisiae cln2 rad14 strain, at 50.0 µM, active compounds read high
How it was run: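 Yeast carrying cln2 and rad14 alterations (cell cycle control and DNA damage repair) were exposed to compounds. Growth inhibition was measured against vehicle-treated controls.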

[5] = NCI Yeast Anticancer Drug Screen. Data for the bub3 strain (AID 167); conditions: S. cerevisiae bub3 mutant strain, at 50.0 µM, active compounds read high
How it was run: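 Inhibition values come from growth of compound-treated mutant yeast normalised to vehicle-treated controls.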

[6] = NCI Yeast Anticancer Drug Screen. Data for the mlh1 rad18 strain (AID 175); conditions: S. cerevisiae mlh1 rad18 strain growth inhibition; at 50.0 µM; active compounds read high
How it was run: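 Growth inhibition of the yeast strain was measured after compound exposure and expressed relative to vehicle-treated controls. The strain carries defined defects in DNA damage repair.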

| SMILES | growth inhibition [1] | growth inhibition [2] | growth inhibition [3] | growth inhibition [4] | growth inhibition [5] | growth inhibition [6] |
| --- | --- | --- | --- | --- | --- | --- |
| COc1ccc(CC2C(=O)NC(=O)NC2=O)cc1OCc1ccccc1 | 14.7% | -1.75% | -14.1% | -10% | -17.4% | -44.6% |
| CC(=O)c1cccc(OCc2ccccc2)c1 | 6.4% | 2.75% | – | – | – | – |
| COC(=O)C/C(=C/C=C1/C(=O)ON=C1C)c1c(C)[nH]oc1=O | -10.9% | -29.9% | – | – | – | – |
| NC(=O)C(c1ccccc1)N1CCCC1 (stereo not drawn) | 2.05% | -17.9% | – | – | – | – |
| COc1cc2c(c3c1c(=O)c1ccccc1n3C)C=C([N+](=O)[O-])C(C)(C)O2 | 1.4% | -32.8% | 16.6% | 6.95% | -39.5% | -25.3% |
| N#C/C(=C/c1ccccc1Cl)C(N)=O | -12.2% | -7.05% | – | – | – | – |
| COc1cc(C)c2c(c1C=O)Oc1c(c(C)c(O)c3c1C(O)OC3=O)OC2=O (stereo not drawn) | 25.3% | -7.65% | 4.85% | 25.6% | -4.85% | -60.3% |
| COC(=O)C(=O)C(C(=O)C(=O)Nc1ccccc1C(C)=O)c1nc2ccc(C(=O)c3ccccc3)cc2[nH]c1=O (stereo not drawn) | 25.9% | -6.6% | 33.6% | 28.6% | 5.25% | – |
| C=CCn1c2c(c3ccccc3c1=O)C(=O)c1ccccc1-2 | 43.9% | -6.5% | 1.7% | 30.9% | -8.5% | -49.9% |
| CCN(CC)C(=O)c1cccnc1 | 0.8% | -46.9% | -33% | 14.2% | -20.4% | – |
| COC(=O)CCNCc1ccccc1 | -7.25% | -41.6% | – | – | – | – |
| Cc1cccc(C)c1NC(=S)N(C)C | -8.8% | -7.3% | – | – | – | – |
| CC12CC3CC(C(Cl)C(=O)O)(C1)CC(C(Cl)C(=O)O)(C3)C2 (stereo not drawn) | 52.1% | 14.5% | – | – | – | – |
| CCOc1cccc(/C=C2\N=C(c3ccccc3)OC2=O)c1 | 4.35% | 25% | – | – | – | – |
| COc1cccc(N2C(=O)CSC2=S)c1 | 32.7% | 7.95% | – | – | – | – |
| COc1cc2c(cc1C1COc3cc4occc4cc3C1=O)OCO2 (stereo not drawn) | 5.15% | -33.8% | 4.05% | 6.8% | -4.45% | – |
| CCCCCCCCCC(O)CC(=O)c1c(O)cccc1O (stereo not drawn) | 69.8% | 77.2% (active) | 82.8% (active) | 86.2% (active) | 82.1% (active) | – |
| Clc1ccc(C2C3COc4ccccc4C3=NN2c2ccccc2)cc1 (stereo not drawn) | -26.1% | -29.9% | -14.8% | 0.5% | -29.5% | – |
| CN(C)c1ccc(/C=N/n2c(-c3ccccc3)nc3ccccc3c2=O)cc1 | 14.3% | 14.2% | 43.8% | 13.4% | 50.8% | -41% |
| C[C@]12CC[C@@H]3c4ccc(OS(N)(=O)=O)cc4CC[C@H]3[C@@H]1CCC2=O | 2.35% | 8.15% | -2.05% | 8.35% | 5.6% | – |
| COc1ccc(/C=C(\C#N)c2ccc(Cl)cc2)cc1OC | -2.05% | -8% | – | – | – | – |
| CCC(=O)CC1CCCC(CC(=O)CC)N1C (stereo not drawn) | -4.6% | -2.55% | – | – | – | – |
| COc1ccc(N=c2ssc(SC)c2-c2ccccc2)cc1 | 15.4% | -11.4% | – | – | – | – |
| CC1=NN(c2ccccc2)C(=O)C1CCC#N (stereo not drawn) | 10.6% | -12.9% | – | – | – | – |
| CC1CC(=O)N(N(C)C)C(C#N)(C#N)C1(C#N)C#N (stereo not drawn) | 24.4% | 30.6% | 11.2% | 17.5% | 0.8% | – |
| CCOc1ccc(Br)cc1/C=C1\N=C(c2ccccc2)OC1=O | -2.25% | -12.2% | – | – | – | – |

| SMILES | growth inhibition [1] | growth inhibition [2] | growth inhibition [3] | growth inhibition [4] | growth inhibition [5] | growth inhibition [6] |
| --- | --- | --- | --- | --- | --- | --- |
| C[C@@H]1CC[C@H]2C(C)(C)[C@H]3C[C@@]12CC[C@@]3(C)O | 21.9% | -16.9% | 12.8% | 14.1% | 11.8% | -18.6% |
| Cc1ccc(NC(=S)NCCO)cc1 | -25.4% | -41.8% | – | – | – | – |
| CSc1sc2cc([N+](=O)[O-])ccc2[n+]1C | -0.4% | -7.6% | – | – | – | – |
| Cc1ccc(OC2CC(n3cnc4ncnc(Cl)c43)OC2Oc2ccc(C)cc2)cc1 (stereo not drawn) | 21% | 2.1% | 13.9% | 8.4% | 13% | – |
| O=C(Cc1nc2ccccc2[nH]c1=O)N/N=C/c1ccc2c(c1)CCC2 | -30.2% | -28.6% | – | – | – | – |
| O=C1CC(c2ccccc2)NCCCCN2CC(CN1)C(C(O)c1ccccc1)C2=O (stereo not drawn) | -20.4% | -34.8% | -39.4% | 8.95% | -44.6% | -49% |
| O=[N+]([O-])c1ccc(-n2[nH]nnc2=S)cc1 | -6.7% | -25% | – | – | – | – |
| CCC(C)NCCNCCNC(C)CC (stereo not drawn) | -9% | -11.1% | – | – | – | – |
| CCN(CC)CCN(C)CC(=O)Nc1ccccc1C | 1.9% | – | – | – | – | – |
| Cn1/c(=N/Sc2nnnn2-c2ccccc2)sc2ccccc21 | 13.6% | -13.9% | – | – | – | – |
| COC(=O)C1=CO[C@@H](OC2OC(CO)C(O)C(O)C2O)[C@H]2[C@@H](C)[C@@H](O)[C@@H](O)[C@@H]12 (stereo partly drawn) | -5.15% | -10.1% | -0.75% | 2.4% | -5.9% | -57.7% |
| CC(C)=CC(O)C/C(C)=C/CC/C(C)=C/CCC1(C)C(CCCO)/C(=C(/C)C=O)CCC1(C)O (stereo not drawn) | 18.9% | 4.75% | 10.2% | 16.9% | 4.6% | -52.9% |
| Cc1ccc(OCC2OC(n3cnc4nc(Cl)nc(Cl)c43)CC2Oc2ccc(C)cc2)cc1 (stereo not drawn) | 36% | 12.4% | 50.5% | 50.2% | 57.6% | 15.2% |
| CC(C)=CCc1c(OC(=O)c2c(C)cc(O)cc2O)cc(CO)c(CO)c1O | 5.1% | 11.4% | 30.4% | 5.95% | 8.65% | -54.9% |
| C/C(=C\COc1cc(O)c2c(c1)C(=O)c1cc(C)cc(O)c1C2=O)CCC1OC1(C)C (stereo not drawn) | 16.7% | -22.9% | 4.55% | -0.65% | -12.4% | -53.7% |
| CCOc1cc2c(cc1O)/C(=N/NS(=O)(=O)c1ccc(C)cc1)C[C@@H]1[C@@H]2CC[C@]2(C)[C@@H](O)CC[C@@H]12 | 33.9% | 26.9% | 4.05% | 35.4% | 14.1% | 4.4% |
| COc1ccc(OC)c(N(CN2C(=O)CCC2C(=O)O)C(C)=O)c1 (stereo not drawn) | 10.2% | 10.2% | -13.3% | 1.05% | -17.7% | -23.3% |
| COC(=O)c1cc(C#N)[nH]c1-c1ccsc1 | -27.4% | -8% | -10.8% | 6.4% | -3.4% | 6.9% |
| COc1ccc2c(c1)N(C(C)=O)CN1C(=O)CCC21 (stereo not drawn) | -10.4% | 1.25% | -1.25% | 21.8% | 6.85% | -66% |
| NC(N)=Nc1ccc(CC(N)C(=O)O)cc1 (stereo not drawn) | -0.5% | -18.8% | -13.4% | 15.2% | -3.8% | -25.6% |
| CCC(c1ccc(N(C)C)cc1)C1NC(=S)NC1=O (stereo not drawn) | -4.2% | -27.8% | -17.6% | 0.85% | 11.8% | -9.55% |
| COC(=O)/C(=N\NC(=S)NN)C(C(=O)OC)C(=O)C(=O)Nc1cccc(C(F)(F)F)c1 (stereo not drawn) | 0.3% | 1.4% | 8.9% | 5.6% | -9.25% | 24.1% |
| N/N=C(\C(=O)Nc1ccc([N+](=O)[O-])cc1)C(C1=Nc2cc([N+](=O)[O-])ccc2NC1)[N+](=O)[O-] (stereo not drawn) | 34.7% | 11.7% | 12.8% | -41.5% | 5% | 16.9% |
| O=C(Nc1cccc(NC(=O)C(=O)C2CCC3=C(Sc4ccccc4N3)C2=O)n1)C(=O)C1CCC2=C(Sc3ccccc3N2)C1=O (stereo not drawn) | 2.5% | 13.8% | 3% | 5.2% | 29.9% | 1.2% |
| CC1=C(/C=C/C(C)=C/C=C/C(C)=C/C(=O)Nc2ccc(O)cc2)C(C)(C)CCC1 | -28.4% | 1.05% | -2.3% | 6.45% | 12.2% | -13.2% |
